Measured values: PubChem BioAssay (Tox21)
Where “and” joins values, the source holds several entries; their conditions need not be identical. Identical values can stand only once. Results filed as inconclusive are left out. A call without a number means that no potency is given here. Some compounds were tested as several samples or in several runs, with calls that do not always agree. Calls of active or inactive are those of the source. Unless noted, calls follow the shape of the dose curve; as a rule, active = well fitted curve in the direction sought with a large enough effect in the repeat runs; inconclusive = weak or mixed curves; inactive = no such curve, though single readings can be large; an effect the other way counts as inactive or inconclusive.

What was measured:
[1] = target: Acetylcholinesterase (Homo sapiens) (UniProt P22303); experiment: Acetylcholinesterase (AChE) small molecule antagonists: colormetric cell-based qHTS assay (AID 1347395; calls by dose curve; also: nearly all actives have a fitted effect of over 30% in size); details: SH-SY5Y cells AChE activity, colorimetric (Ellman); series mostly up to 115 µM
Sequence of Acetylcholinesterase (Homo sapiens) (P22303 whole entry, looked up): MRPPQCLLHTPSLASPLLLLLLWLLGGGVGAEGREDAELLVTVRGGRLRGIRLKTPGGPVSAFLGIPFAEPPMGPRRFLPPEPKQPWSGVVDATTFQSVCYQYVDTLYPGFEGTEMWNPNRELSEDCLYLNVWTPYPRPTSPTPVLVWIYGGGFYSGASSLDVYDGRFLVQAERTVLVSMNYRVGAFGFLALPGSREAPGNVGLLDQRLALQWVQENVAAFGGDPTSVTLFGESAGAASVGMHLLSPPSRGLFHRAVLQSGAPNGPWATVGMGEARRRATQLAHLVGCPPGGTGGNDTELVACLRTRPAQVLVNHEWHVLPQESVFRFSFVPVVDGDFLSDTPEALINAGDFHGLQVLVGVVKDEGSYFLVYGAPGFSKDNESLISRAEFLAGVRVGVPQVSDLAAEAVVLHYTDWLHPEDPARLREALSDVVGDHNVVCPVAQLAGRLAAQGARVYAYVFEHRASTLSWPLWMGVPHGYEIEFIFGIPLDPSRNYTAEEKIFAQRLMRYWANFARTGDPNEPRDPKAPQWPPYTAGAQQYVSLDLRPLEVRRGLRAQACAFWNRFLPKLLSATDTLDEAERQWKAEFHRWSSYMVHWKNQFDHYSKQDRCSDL
In short: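 Homogeneous whole-cell format. SH-SY5Y cells seeded overnight, dosed with compound (30 min, 37 C, 5% CO2), then given DTNB/acetylthiocholine cocktail for 90 min at 37 C; colorimetric signal.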

[2] = target: Acetylcholinesterase (Homo sapiens) (UniProt P22303); experiment: Acetylcholinesterase (AChE) small molecule antagonists: enzyme-based qHTS assay with human liver microsomes (AID 1347399; calls by dose curve; also: nearly all actives have a fitted effect of over 60% in size); details: Potency: qHTS inhibition; series mostly up to 115 µM
In short: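 Recombinant human AChE (50 mU/mL in the enzyme mix) and human liver microsomes (0.25 mg/mL final) were preincubated with compound and NADPH (0.25 mg/mL final) for 30 min at 37 C. Acetylthiocholine/DTNB was then added; thiocholine was read colorimetrically after 10 min at room temperature.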

[3] = target: Cytochrome P450 2D6 (Homo sapiens) (UniProt P10635); experiment: Cytochrome P450 Family 2 Subfamily D Member 6 (CYP2D6) small molecule antagonists: luciferase reporter qHTS assay (AID 1671196); details: P450-Glo CYP2D6 enzyme assay, luciferin luminescence, 1 h; series mostly up to 115 µM; also: potency is read from the fitted curve at half-maximal effect; nearly all actives have a fitted effect of over 50% in size
Sequence of Cytochrome P450 2D6 (Homo sapiens) (P10635 whole entry, looked up): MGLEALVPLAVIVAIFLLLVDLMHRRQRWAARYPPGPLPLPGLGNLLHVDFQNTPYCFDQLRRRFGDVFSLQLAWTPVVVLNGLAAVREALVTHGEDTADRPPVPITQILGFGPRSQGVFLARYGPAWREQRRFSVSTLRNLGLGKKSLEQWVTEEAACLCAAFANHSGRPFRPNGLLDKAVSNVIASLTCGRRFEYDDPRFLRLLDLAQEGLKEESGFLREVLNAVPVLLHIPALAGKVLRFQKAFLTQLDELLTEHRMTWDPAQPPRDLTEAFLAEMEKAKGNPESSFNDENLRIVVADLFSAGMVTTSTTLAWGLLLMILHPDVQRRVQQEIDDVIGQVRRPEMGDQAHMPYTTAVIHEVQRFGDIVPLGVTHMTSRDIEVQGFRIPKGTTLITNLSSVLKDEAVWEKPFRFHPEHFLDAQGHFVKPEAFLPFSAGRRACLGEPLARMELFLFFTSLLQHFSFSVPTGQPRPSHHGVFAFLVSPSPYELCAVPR
In short: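 Room-temperature luminescent CYP2D6 activity assay: compound preincubated 10 min with enzyme–substrate mix, NADPH-initiated reaction 1 h, detection reagent 20 min before reading.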

[4] = target: Cytochrome P450 2C19 (Homo sapiens) (UniProt P33261); experiment: Cytochrome P450 Family 2 Subfamily C Member 19 (CYP2C19) small molecule antagonists: luciferase reporter qHTS assay (AID 1671197); details: P450-Glo CYP2C19 enzyme, luciferin luminescence, 1 h; series mostly up to 115 µM; also: potency is read from the fitted curve at half-maximal effect; nearly all actives have a fitted effect of over 65% in size
Sequence of Cytochrome P450 2C19 (Homo sapiens) (P33261 whole entry, looked up): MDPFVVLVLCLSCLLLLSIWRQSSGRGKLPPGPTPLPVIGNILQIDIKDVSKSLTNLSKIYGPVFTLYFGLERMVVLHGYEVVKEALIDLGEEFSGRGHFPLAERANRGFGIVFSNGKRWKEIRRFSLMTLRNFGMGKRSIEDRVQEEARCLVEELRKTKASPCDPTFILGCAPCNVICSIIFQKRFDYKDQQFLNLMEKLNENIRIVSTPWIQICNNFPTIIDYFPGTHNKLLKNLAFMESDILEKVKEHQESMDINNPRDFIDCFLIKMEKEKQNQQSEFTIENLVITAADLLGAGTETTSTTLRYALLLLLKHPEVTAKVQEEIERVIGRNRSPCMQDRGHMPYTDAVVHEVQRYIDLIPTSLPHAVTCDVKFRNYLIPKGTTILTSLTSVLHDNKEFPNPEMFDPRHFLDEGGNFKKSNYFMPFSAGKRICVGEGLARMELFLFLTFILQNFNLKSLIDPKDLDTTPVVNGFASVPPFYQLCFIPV
In short: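 Relative luminescence units recorded 20 min after the detection reagent stopped a 1 h, 37C CYP2C19 reaction on proluciferin substrate, which was started by NADPH regeneration following 10 min room-temperature compound preincubation; ketoconazole positive control.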

[5] = target: Cytochrome P450 2C9 (Homo sapiens) (UniProt P11712); experiment: Cytochrome P450 Family 2 Subfamily C Member 9 (CYP2C9) small molecule antagonists: luciferase reporter qHTS assay (AID 1671198); details: P450-Glo CYP2C9 enzyme assay, luciferin luminescence; series mostly up to 115 µM; also: nearly all actives have a fitted effect of over 50% in size; also: potency is read from the fitted curve at half-maximal effect
Sequence of Cytochrome P450 2C9 (Homo sapiens) (P11712 whole entry, looked up): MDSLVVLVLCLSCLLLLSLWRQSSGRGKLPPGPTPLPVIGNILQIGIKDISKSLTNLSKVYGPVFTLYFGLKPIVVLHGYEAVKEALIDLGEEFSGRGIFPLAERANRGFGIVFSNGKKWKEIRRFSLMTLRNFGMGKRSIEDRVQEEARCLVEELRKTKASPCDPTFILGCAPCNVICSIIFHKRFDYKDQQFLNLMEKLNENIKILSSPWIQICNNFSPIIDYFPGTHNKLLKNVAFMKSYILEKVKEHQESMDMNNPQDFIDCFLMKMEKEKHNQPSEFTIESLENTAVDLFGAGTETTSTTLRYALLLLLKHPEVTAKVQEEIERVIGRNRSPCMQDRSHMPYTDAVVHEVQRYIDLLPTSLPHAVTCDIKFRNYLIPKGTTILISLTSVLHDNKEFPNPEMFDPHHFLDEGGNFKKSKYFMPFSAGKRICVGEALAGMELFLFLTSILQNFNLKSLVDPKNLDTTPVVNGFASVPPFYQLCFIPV
In short: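 P450-Glo proluciferin substrate with CYP2C9 enzyme; 10 min RT preincubation, then NADPH regeneration 1 h at 37C; luciferin detection reagent 20 min RT, luminescence in relative luminescence units.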

[6] = target: Cytochrome P450 1A2 (Homo sapiens) (UniProt P05177); experiment: Cytochrome P450 Family 1 Subfamily A Member 2 (CYP1A2) small molecule antagonists: luciferase reporter qHTS assay (AID 1671199); details: P450-Glo CYP1A2 enzyme, luciferin luminescence, 1 h; series mostly up to 115 µM; also: nearly all actives have a fitted effect of over 50% in size; also: potency is read from the fitted curve at half-maximal effect
Sequence of Cytochrome P450 1A2 (Homo sapiens) (P05177 whole entry, looked up): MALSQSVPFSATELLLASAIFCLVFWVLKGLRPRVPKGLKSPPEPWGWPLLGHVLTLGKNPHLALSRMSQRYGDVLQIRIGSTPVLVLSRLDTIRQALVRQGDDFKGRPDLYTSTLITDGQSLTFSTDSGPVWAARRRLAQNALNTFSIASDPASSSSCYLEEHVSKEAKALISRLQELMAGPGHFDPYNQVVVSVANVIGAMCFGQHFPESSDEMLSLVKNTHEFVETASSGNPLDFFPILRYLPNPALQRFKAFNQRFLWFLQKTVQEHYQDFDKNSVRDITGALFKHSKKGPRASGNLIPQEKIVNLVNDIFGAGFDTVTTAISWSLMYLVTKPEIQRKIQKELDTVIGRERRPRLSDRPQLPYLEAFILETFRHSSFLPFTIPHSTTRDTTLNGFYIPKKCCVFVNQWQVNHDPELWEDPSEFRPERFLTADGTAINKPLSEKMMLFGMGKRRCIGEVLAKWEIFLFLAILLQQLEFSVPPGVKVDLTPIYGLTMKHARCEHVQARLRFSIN
In short: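 Room-temperature CYP1A2 reaction with proluciferin substrate: compounds added from DMSO, 10 min preincubation, NADPH regeneration for 1 h. Luciferin detection reagent then added; luminescence recorded as RLU.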

[7] = target: Voltage-gated inwardly rectifying potassium channel KCNH2 (Homo sapiens) (UniProt Q12809); experiment: Human Ether-a-go-go-Related Gene (hERG) channel small molecule antagonists: fluorescence cell-based qHTS assay (AID 1671200); details: hERG-U2OS cells, FluxOR thallium flux fluorescence; series mostly up to 76.8 µM;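 also: hERG-expressing U2OS cells given a thallium stimulus after FluxOR II dye loading; nearly all actives have a fitted effect of over 50% in size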
Sequence of Voltage-gated inwardly rectifying potassium channel KCNH2 (Homo sapiens) (Q12809 whole entry, looked up): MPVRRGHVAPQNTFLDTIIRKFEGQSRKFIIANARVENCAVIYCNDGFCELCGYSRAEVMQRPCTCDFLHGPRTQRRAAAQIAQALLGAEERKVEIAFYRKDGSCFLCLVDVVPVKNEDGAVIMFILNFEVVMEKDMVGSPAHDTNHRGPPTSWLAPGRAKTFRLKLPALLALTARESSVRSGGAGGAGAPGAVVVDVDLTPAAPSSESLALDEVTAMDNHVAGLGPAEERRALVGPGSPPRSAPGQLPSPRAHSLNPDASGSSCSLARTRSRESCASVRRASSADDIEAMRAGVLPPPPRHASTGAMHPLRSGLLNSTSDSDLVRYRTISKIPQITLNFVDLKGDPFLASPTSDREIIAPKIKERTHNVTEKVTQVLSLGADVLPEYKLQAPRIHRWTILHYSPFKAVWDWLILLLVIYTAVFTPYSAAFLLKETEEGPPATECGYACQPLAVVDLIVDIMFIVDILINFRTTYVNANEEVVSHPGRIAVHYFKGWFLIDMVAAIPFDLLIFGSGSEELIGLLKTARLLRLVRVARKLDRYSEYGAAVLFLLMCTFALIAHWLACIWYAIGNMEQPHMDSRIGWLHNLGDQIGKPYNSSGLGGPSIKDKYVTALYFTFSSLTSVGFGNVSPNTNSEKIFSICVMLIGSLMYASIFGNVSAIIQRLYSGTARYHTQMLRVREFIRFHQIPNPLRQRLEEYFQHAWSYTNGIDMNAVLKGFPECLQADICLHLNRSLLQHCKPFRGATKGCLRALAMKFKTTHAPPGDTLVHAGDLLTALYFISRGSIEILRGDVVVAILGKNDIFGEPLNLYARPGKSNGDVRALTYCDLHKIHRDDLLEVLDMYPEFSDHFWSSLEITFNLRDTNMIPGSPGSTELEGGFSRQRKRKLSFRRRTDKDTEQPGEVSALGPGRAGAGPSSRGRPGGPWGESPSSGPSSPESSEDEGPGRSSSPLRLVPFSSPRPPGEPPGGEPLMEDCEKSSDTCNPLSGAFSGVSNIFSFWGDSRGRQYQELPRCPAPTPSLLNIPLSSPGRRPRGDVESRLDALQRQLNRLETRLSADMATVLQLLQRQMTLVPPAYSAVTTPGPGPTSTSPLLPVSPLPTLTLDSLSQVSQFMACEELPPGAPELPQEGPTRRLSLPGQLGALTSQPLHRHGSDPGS
In short: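 Thallium served as the potassium surrogate; its influx into dye-loaded U2OS cells carrying the channel was measured by fluorescence over 2 min.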

[8] = target: Cytochrome P450 3A4 (Homo sapiens) (UniProt P08684); experiment: Cytochrome P450 Family 3 Subfamily A Member 4 (CYP3A4) small molecule antagonists: luciferase reporter qHTS assay (AID 1671201); details: P450-Glo CYP3A4 enzyme, luciferin luminescence, 1 h; series mostly up to 115 µM; also: nearly all actives have a fitted effect of over 50% in size
Sequence of Cytochrome P450 3A4 (Homo sapiens) (P08684 whole entry, looked up): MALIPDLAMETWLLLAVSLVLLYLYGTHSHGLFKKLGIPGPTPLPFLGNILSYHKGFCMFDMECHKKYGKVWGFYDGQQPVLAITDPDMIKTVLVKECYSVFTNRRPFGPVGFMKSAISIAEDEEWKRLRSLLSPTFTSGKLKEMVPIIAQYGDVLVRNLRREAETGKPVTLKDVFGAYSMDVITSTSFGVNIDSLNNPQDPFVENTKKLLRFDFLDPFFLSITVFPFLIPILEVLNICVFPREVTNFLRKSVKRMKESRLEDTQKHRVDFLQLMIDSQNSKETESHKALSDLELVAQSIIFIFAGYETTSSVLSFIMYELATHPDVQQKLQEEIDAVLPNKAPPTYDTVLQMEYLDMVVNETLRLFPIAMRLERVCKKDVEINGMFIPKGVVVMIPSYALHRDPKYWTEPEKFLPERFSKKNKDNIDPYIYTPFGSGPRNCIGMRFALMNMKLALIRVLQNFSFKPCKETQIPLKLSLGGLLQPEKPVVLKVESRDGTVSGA
In short: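 Relative luminescence units after 20 min with luciferin detection reagent served as read-out. Beforehand, CYP3A4 turned over a proluciferin substrate for 1 h at room temperature with NADPH regeneration, following 10 min compound preincubation.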

[9] = target: Acetylcholinesterase (Homo sapiens) (UniProt P22303); experiment: Acetylcholinesterase (AChE) small molecule antagonists: fluorescence cell-based qHTS assay (AID 1347398; calls by dose curve; also: nearly all actives have a fitted effect of over 50% in size); details: SH-SY5Y cells; Potency: AChE activity; series mostly up to 115 µM
In short: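 SH-SY5Y, 2,000 cells/well, attached overnight; cmpd 30 min 37 C; acetylthiocholine/Thiolite Green cocktail 40 min RT; fluorescence Ex/Em 490/520 nm.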

Row | SMILES | Potency [1] | Potency [2] | Potency [3] | Potency [4] | Potency [5] | Potency [6] | Potency [7] | Potency [8] | Potency [9]
1 | O=C(CCl)c1ccccc1 | inactive | inactive | 32.1 µM (active) and 31.7 µM (active) | 57.2 µM (active) | 40.5 µM (active) and inactive | inactive | inactive | inactive | 
2 | CCOc1cc(Oc2ccc(C(F)(F)F)cc2Cl)ccc1[N+](=O)[O-] | inactive | inactive | 2.27 µM (active) and 5.64 µM (active) | 5.7 µM (active) and 7.1 µM (active) | 4.53 µM (active) and 6.33 µM (active) | 20 µM (active) | inactive | inactive | inactive
3 | CCOC(=O)C(C)OC(=O)c1cc(Oc2ccc(C(F)(F)F)cc2Cl)ccc1[N+](=O)[O-] (stereo unspecified) | inactive | inactive |  | 6.3 µM (active) and 6.33 µM (active) | 7.06 µM (active) and 7.1 µM (active) | inactive | inactive | inactive | inactive
4 | CCOC(=S)S |  |  |  |  |  |  | inactive |  | 
